Results on 29 compounds are retold here after PubChem BioAssay AID588591 (National Center for Advancing Translational Sciences (NCATS), 2011).

The whole screen tested about 390,000 compounds, of which about 4,700 (1.2%) were called active. Entries that show only a call come without a potency. Another 4% or so got no clear call; they are omitted. Calls come from the whole dose curve; as a rule, active = well fitted inhibition curve with a large enough effect; inconclusive = small, poorly fitted or top-dose-only effect, or another doubt; inactive = no such curve, though single readings can be large or run the other way. The sample as a whole holds a higher share of actives than the screen did.
Potency is the fitted concentration of half-maximal effect.

Sequence of DNA polymerase eta (Homo sapiens) (Q9Y253 whole entry, looked up): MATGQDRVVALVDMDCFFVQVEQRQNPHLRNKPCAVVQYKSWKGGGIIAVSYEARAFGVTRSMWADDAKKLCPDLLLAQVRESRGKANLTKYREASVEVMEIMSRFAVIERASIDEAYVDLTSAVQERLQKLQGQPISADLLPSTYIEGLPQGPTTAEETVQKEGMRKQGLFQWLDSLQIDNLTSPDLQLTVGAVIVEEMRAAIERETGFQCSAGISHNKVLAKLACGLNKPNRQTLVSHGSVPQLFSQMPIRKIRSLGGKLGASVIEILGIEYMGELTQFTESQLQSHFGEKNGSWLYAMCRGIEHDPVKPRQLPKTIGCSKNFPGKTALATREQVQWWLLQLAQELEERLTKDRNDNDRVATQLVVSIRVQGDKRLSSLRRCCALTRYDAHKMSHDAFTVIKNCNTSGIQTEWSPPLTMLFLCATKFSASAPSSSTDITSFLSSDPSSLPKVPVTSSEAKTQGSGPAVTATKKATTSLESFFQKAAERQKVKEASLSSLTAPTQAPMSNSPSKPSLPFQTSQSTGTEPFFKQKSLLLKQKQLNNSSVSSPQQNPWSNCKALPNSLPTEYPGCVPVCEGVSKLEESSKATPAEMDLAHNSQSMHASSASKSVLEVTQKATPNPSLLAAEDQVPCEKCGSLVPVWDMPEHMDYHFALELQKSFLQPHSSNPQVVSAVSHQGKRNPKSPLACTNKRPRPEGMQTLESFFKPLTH

For this test, the target named is DNA polymerase eta (Homo sapiens) (UniProt Q9Y253). The test is described as follows: qHTS for Inhibitors of Polymerase Eta. The settings on record: recombinant Pol eta, fluorescent DNA replication assay; series mostly up to 114 µM. The method, boiled down:
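Fluorescent replication assay: 50 nM final substrate added after a 15 min room-temperature compound preincubation with 10 nM enzyme. Signal taken at 0 min and again at 10 min.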
Background: In qHTS, concentration-response curves come from the screen itself.
`Cc1ccc(CSc2oc(-c3cccs3)nc2S(=O)(=O)c2ccc(C)cc2)cc1`: the Potency result is “inactive”.
Regarding `COC(=O)Nc1ccc(S(=O)(=O)Nc2cc(OC)nc(OC)n2)cc1`, the Potency entry is “inactive”.
Next, `CC(NC(=O)c1cc2c(=O)n3ccccc3nc2n(C(C)C)c1=N)c1ccccc1` (centres undefined): “inactive”; `COc1ccc(S(=O)(=O)NC(C)c2ccccc2)cc1C(=O)N1CCCCC1` (centres undefined): “inactive”.
Next, `Cc1cc(C(=O)COc2ccccc2[N+](=O)[O-])c(C)n1-c1cccc(S(=O)(=O)N2CCOCC2)c1`: “inactive”; `Cc1csc2nc(COc3ccc(NC(=O)COc4ccccc4)cc3)cc(=O)n12`: “inactive”; `O=C(COC(=O)c1ccc(F)cc1F)Nc1ncccn1`: 22.4 µM (active).
Then `CC(=O)N1CCc2cc(S(=O)(=O)NC(Cc3ccccc3)C(=O)NCc3ccc(C)cc3)ccc21` (centres undefined), with “inactive”; and `NC(=O)C1CCN(C(=O)c2cccc(NC(=O)c3nsc4ccccc34)c2)CC1`, with “inactive”; and `Cc1ccc(F)cc1NC(=O)CCSc1nc(-c2ccco2)cc(C(F)(F)F)n1`, with “inactive”.
For the compound `CCc1nc2cccnc2n1-c1ccc(C(=O)O)cc1`, the Potency is 20 µM (active).
For the compound `COCCCNc1nc2c(-c3cccc(C)c3)nnn2c2ccc(Cl)cc12`, the Potency was 25.1 µM (active).
Next, `CC(=O)N1CCCc2cc(S(=O)(=O)N3CCC(C(=O)NCc4ccc(C)cc4)CC3)ccc21`: “inactive”; `O=C(CC1Oc2ccc(Cl)cc2NC1=O)NCc1ccccc1` (centres undefined): “inactive”.
On to `COc1ccc(-c2nn(CC(=O)Nc3ccccc3F)c3c2cnc2ccc(F)cc23)cc1`, for which the Potency entry is “inactive”.
Then `COCCNC(=O)CSc1c(C)cnc2c1c(=O)n(C)c(=O)n2C`, with “inactive”; and `O=C(CSc1ccc(/C=N/NC(=O)c2cccc(F)c2)o1)Nc1ccccc1`, with “inactive”.
As to `COc1cc(OC)c(C2C=C(C(=O)O)Nc3ncnn32)cc1OC` (centres undefined), the Potency entry is “inactive”.
Take `CCN(CC)CCCC(C)n1c2nc(=O)[nH]c(=O)c-2nc2cc(Cl)ccc21` (centres undefined): the Potency is 31.6 µM (active).
Take `COc1ccccc1CNc1nccn(-c2ccc(F)cc2)c1=O`: the Potency entry was “inactive”.
For the compound `COc1cccc(Cn2c(CNS(=O)(=O)c3ccc(Cl)s3)nc3cccnc32)c1`, the Potency entry is “inactive”.
For `CCOC(=O)c1ccc(CN(Cc2ccccc2)S(=O)(=O)c2ccc(Cl)cc2)cc1`, the Potency result is “inactive”.
Next, `CCOCCCn1c(SCC(=O)Nc2ccc(CC)cc2)nc2ccccc2c1=O`: “inactive”; `Cc1ccc(C)c(Cn2c(C(=O)O)c(CNCc3cccs3)c3ccccc32)c1`: “inactive”; `Cc1ccc(-c2cc(-c3coc4ccccc4c3=O)c3c(n2)-c2cc(Cl)ccc2OC3)cc1`: “inactive”.
Then `COc1ccc(NC(=O)CCNS(=O)(=O)c2ccc3c(c2)CCCC(=O)N3)cc1Cl`, with “inactive”; and `CC(=O)c1ccc(S(=O)(=O)Nc2ccc(-c3ccc4nncn4n3)cc2)cc1`, with 20 µM (active).
As to `CCc1ccc2nc3sc(C(=O)Nc4nnc(CC)s4)c(N)c3cc2c1`, the Potency was 50.1 µM (active).
Next, `COc1ccccc1CNCc1ccc(C(=O)O)s1`: “inactive”.
